High-throughput results from PubChem BioAssay.
In the library only some 8.7% were active in any assay of this set; here they are far more common.
12-LOX inh: blocks human arachidonate 12S-lipoxygenase; P18054; purified 12hLO, xylenol orange hydroperoxide absorbance; Potency, µM (series often up to 108 µM), inactives show top-dose activity change, negative = inhibition, hits mostly inhibitors; hit rate 1.1% among 580,000; also: % is scaled to controls: 0 for no effect and ±100 for the full control effect
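Hydroperoxide product was detected by ferrous iron/xylenol orange as the 573 to 405 nm absorbance ratio. Arachidonic acid at 40 uM (final) was turned over for 30 min at room temperature by 150 nM human 12hLO, pH 7.0 Hepes buffer, after 15 min compound preincubation.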
Sfp PPTase inh: blocks B. subtilis Sfp PPTase activity. Q9F4F7. hit rate 3.5% among 310,000. Biochemical Sfp PPTase activity, qHTS. Potency, µM, without a hit: largest response in the series, negative = inhibition, actives largely listed as inhibitors;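 also: the enzyme is Sfp with the accession as filed and its product quenches rhodamine fluorescence; 0% = enzyme reaction without inhibitor and -100% = no enzyme wells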
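Fluorescence-quenching assay with 15 nM Sfp, 5 uM rhodamine-CoA and 12.5 uM BHQ-2-labelled ybbR peptide in pH 7.6 Hepes/MgCl2 buffer. Enzyme was pre-incubated with compound for 15 min at room temperature. Rate was taken from the 30-min fluorescence change (525/598 nm).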
HP1b binding inh: blocks HP1-beta chromodomain binding to methylated histone tails | AlphaScreen HP1-beta / biotin-H3K9me3 peptide binding | Potency, µM (top dose mostly 114 µM), without a hit: top-dose activity change, negative = inhibition, usual class: inhibitors | hit rate 0.56% among 390,000; also: nearly all actives have a fitted effect of over 70% in size
Target sequence (P83916 whole entry, looked up): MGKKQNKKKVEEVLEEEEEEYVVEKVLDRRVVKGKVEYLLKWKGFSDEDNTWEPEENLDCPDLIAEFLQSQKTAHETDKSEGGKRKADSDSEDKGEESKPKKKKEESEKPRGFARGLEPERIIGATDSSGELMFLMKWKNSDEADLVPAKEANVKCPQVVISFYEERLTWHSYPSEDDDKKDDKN
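HP1-beta protein (50 nM final) preincubated 30 min at room temperature with biotinylated H3(1-18)K9me3 peptide (50 nM) in PBS pH 7.4, 0.01% Tween-20, then compound added for 30 min. AlphaScreen streptavidin donor/nickel chelate acceptor beads (10 ug/mL final), 30 min dark, luminescence read.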
BAZ2B block: BAZ2B (human) inhibition; Q9UIF8; AlphaScreen BAZ2B-H3K14Ac peptide displacement; Potency, µM (doses to about 114 µM), inactives show top-dose activity change, negative = inhibition, actives largely listed as inhibitors; hit rate 4.4% among 360,000; AID 504333; also: % is scaled to controls: 0 for no effect and ±100 for the full control effect; nearly all actives have a fitted effect of over 60% in size
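AlphaScreen displacement of biotin-H3(5-23)K14Ac peptide (50 nM final) from BAZ2B (50 nM final) in PBS pH 7.4, 0.01% Tween-20; complex preformed 30 min RT, then compounds (top 110 uM) 30 min RT, beads 20 min dark.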
G9a block: inhibitors of human histone lysine methyltransferase G9a; G9a H3K9 monomethylation, AlphaScreen, 2 h; Q96KQ7; hit rate 8.8% among 350,000; Potency, µM (titrated, usually from 102 µM), without a hit: at the top dose activity, negative = inhibition, most hits filed as inhibitors; also: % is scaled to controls: 0 for no effect and ±100 for the full control effect; nearly all actives have a fitted effect of over 75% in size
Target sequence (Q96KQ7 913-1193 limits assumed): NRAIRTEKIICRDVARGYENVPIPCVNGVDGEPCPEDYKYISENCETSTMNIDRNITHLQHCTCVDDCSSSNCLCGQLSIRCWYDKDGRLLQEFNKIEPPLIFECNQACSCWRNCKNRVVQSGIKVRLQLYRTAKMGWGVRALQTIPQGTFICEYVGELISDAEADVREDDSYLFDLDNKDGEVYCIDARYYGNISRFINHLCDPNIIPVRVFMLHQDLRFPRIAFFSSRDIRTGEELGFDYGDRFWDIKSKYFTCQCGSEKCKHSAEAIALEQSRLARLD
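Quantitative HTS format: methyltransferase activity on a biotin-tagged H3K9 peptide is measured by AlphaScreen, using a rabbit anti-monomethyl-H3K9 antibody with streptavidin donor and anti-IgG acceptor beads. Final levels are 20 nM enzyme, 500 nM peptide, 20 uM SAM; 2 h RT.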
JMJD2A Tudor: inhibitors of human JMJD2A Tudor domain. O75164. AlphaScreen JMJD2A-Tudor / H3K4me3 peptide binding. Potency, µM (titrated, usually from 114 µM), inactives show top-dose activity change, negative = inhibition, hits mostly inhibitors. hit rate 4.4% among 390,000; also: % is scaled to controls: 0 for no effect and ±100 for the full control effect; nearly all actives have a fitted effect of over 50% in size
* = called active by the depositor; u = inconclusive; x = no result given; [ ] = another dose, or the depositor's remark. Calls follow the shape of the dose curve; as a rule, active = well fitted curve in the direction sought with a large enough effect; inconclusive = small, poorly fitted or top-dose-only effect, or another doubt; inactive = no such curve, though single readings can be large; an effect the other way counts as inactive or inconclusive. Potency is read from the fitted curve at half-maximal effect.

SMILES | 12-LOX inh | Sfp PPTase inh | HP1b binding inh | BAZ2B block | G9a block | JMJD2A Tudor
CC(C)C(=O)N1Cc2ccccc2CC2(CCCCN2C)C1 (configuration not stated) | 9%[6.33 µM] | x | x | x | x | x
CC(C)Cn1nc(C(=O)N2CC(C(=O)N3CCCCC3)Oc3ccccc32)c2ccccc2c1=O (configuration not stated) | 0% | x | x | x | x | x
Cc1cccc(C)c1C(OCCN(C)C)C1CCCCC1 (configuration not stated) | u | -5% | u | u | 10µM* | 14µM*
Cc1ccc(-n2nc(C)c([C@H]3C=C[C@@H](OC(=O)Nc4ccc(C(C)C)cc4)C3)c2C)cc1Cl | -3% | x | x | x | x | x
COc1ccc(CCNC(=O)Cc2c(C)c3ccc(O)cc3oc2=O)cc1OC | -12% | x | x | x | x | x
Cc1ccc(S(=O)(=O)Nc2ccccc2C(=O)OC(C)C(=O)Nc2ccc3ccccc3c2)cc1[N+](=O)[O-] (configuration not stated) | -10% | 2% | -1% | -38% | 50µM* | -30%
Cc1nnc(SCC(=O)N(CC(C)C)c2c(N)n(Cc3ccccc3)c(=O)[nH]c2=O)n1N | u | x | 12% | -2% | 10µM* | -9%
Cc1ccccc1Nc1scc(-c2ccc(Cl)cc2)[n+]1-c1ccccc1C | -7% | 10% | u | 7.9µM* | 20µM* | u
c1ccc(-c2ccc(C3=Nn4c(Cn5nnc6ccccc65)nnc4SC3)cc2)cc1 | 0% | 28µM* | 16µM* | 6%[57.1 µM] | 8.9µM* | u
Cc1ccc(C(=O)N2CCCC(N3CCN(c4ccccc4C)CC3)C2)c(=O)[nH]1 (configuration not stated) | 6% | 2% | u | -6%[57.1 µM] | 10% | 50µM*
Cc1cccc(Nc2nc(-c3ccc(O)cc3O)cs2)n1 | 25µM* | u | -2% | u | 50µM* | u
COc1ccc(-c2cc(N3CCCN(C(=O)c4ccc(C)c(F)c4)CC3)n[nH]2)cc1 | 39% | x | x | x | x | x
COCCCNC(=O)CSc1ccccc1C | -12% | x | x | x | x | x
CN1C(=O)Cc2cc(-c3csc(Nc4ccccc4)n3)ccc21 | -35% | x | x | x | x | x
CN(CCCNC(=O)C1CCN(S(=O)(=O)c2cccc3nsnc23)CC1)Cc1ccccc1 | -19% | 8% | 16% | -34% | 1% | -13%
CCOc1ccccc1C1C(C(=O)OC)=C(N)OC2=C1C(=O)CCC2 (configuration not stated) | -16% | -18% | 19% | -3% | 12%[59 µM] | -19%
COc1ccc(C(=O)/C(=C/c2ccccn2)c2nc3ccccc3o2)cc1OC | -1% | x | x | x | x | x
O=C([C@@H]1Cc2nc[nH]c2CN1Cc1ccc(Cl)cc1)N1CCC(Cc2ccccc2)CC1 | 57% | x | x | x | x | x
N=c1sccn1CC(=O)N1N=C(c2ccc(Cl)cc2)CC1c1ccco1 (configuration not stated) | -20% | -5% | -21% | 79µM* | -40% | -21%
CC(=O)C(Sc1nc(C)cc(C)n1)c1ccccc1 (configuration not stated) | -45% | x | x | x | x | x
Cc1cc(C)c2c(-n3cccc3)nn(CC(=O)Nc3cc(Cl)ccc3C)c2n1 | -55% | x | x | x | x | x
C1CNCCOCCNCCN1 | -11% | -9% | 50% | 45µM* | -5% | -25%
CC1(C)NC(=O)N(CC(=O)OCc2cc(=O)n3cc(Br)ccc3n2)C1=O | 3% | 15% | 21% | x | 0% | -3%
Cc1ccc(S(=O)(=O)N(C)C)cc1NC(=O)CSc1nc2ncc(Cl)cc2[nH]1 | 0% | x | -6% | 4% | 35µM* | -19%
COc1ccccc1NS(=O)(=O)c1ccc(NN=C2CCCCC2)c([N+](=O)[O-])c1 | 4% | -1% | u | 8.9µM* | 25µM* | u
SMILES | 12-LOX inh | Sfp PPTase inh | HP1b binding inh | BAZ2B block | G9a block | JMJD2A Tudor
O=C(COc1ncnc2ccc(Br)cc12)N1CCOCC1 | -29% | 8% | 20% | -22% | 1.1µM* | -13%
COc1ccc(Nc2oc(-c3ccco3)nc2S(=O)(=O)c2ccc(F)cc2)cc1 | u | -2% | -6% | u | 45µM* | u
COC(=O)CSc1nnc(CNC(=O)c2ccc(S(=O)(=O)N3CCCCC3)cc2)n1C | 17% | 21% | 17% | 1% | 5% | -14%
CCOC(=O)CSCC(=O)NCc1cccs1 | -27% | x | x | x | x | x
COc1ccc([C@H]2Sc3ccccc3N(CCN(C)C)C(=O)[C@H]2OC(C)=O)cc1 | x | 24% | x | x | 20%[21.5 µM] | x
CCOc1ccc(Br)cc1S(=O)(=O)N1CCCN(C)CC1 | -26% | 7% | 10% | -11% | 50µM* | -11%
COc1ccc2c(c1)CCC1C2=NN(/C(C)=C\C(C)=O)C1c1ccc(F)cc1 (configuration not stated) | u | 45µM* | -20% | 13% | 16µM* | 14µM*
CCC1c2nccn2CCCN1C(=O)CCc1c(C)nn(C)c1C (configuration not stated) | 21% | x | x | x | x | x
CC(C)(C)c1nnc(N/N=C/c2cc(Br)ccc2O)n(N)c1=O | 1% | u | 6% | 18µM* | 5%[59 µM] | 22µM*
O=C(COC(=O)C1=COCCO1)Nc1ncc(C(F)(F)F)cc1Cl | u | 20% | -19% | 16% | 16%[59 µM] | 8%[11.4 µM]
Cc1noc([C@@H]2CN(C(=O)CC3CCCC3)C[C@H]2CO)n1 | 6% | x | x | x | x | x
O=C1c2ccccc2CN1C1CCN(Cc2cccc3ccccc23)CC1 | 50µM* | x | x | x | x | x
COCc1ccc(C(=O)N2CC[C@](C)(O)[C@H](C)C2)s1 | 22% | x | x | x | x | x
COc1ccccc1-c1cc(-c2ccccc2)nc(SC(C(N)=O)c2ccccc2)c1C#N (configuration not stated) | 14% | -16% | 38% | 79µM* | -29%[59 µM] | -13%
CCOC(=O)N1CCN(C(=O)c2ccc3c(=O)n(-c4ccc(OC)cc4OC)c(=S)[nH]c3c2)CC1 | u | -29% | 73% | 4% | u | -33%
CN1CCCCCCN(C(=O)CCCc2ccccc2)[C@H]2CCC[C@H]2C1=O | 10% | x | x | x | x | x
CCOC(=O)c1cc(-c2ccc(/C=C3/C(=O)NC(=O)C(C#N)=C3C)o2)ccc1Cl | u | 50µM* | 40µM* | 50µM* | 35µM* | 56µM*
Oc1cc(-n2cccn2)c(O)cc1-n1cccn1 | u | 5µM* | 2.8µM* | 32µM* | 0.71µM* | 0.79µM*
CS(=O)(=O)c1ccc(C(=O)Nc2nc(-c3ccco3)c(-c3ccco3)s2)cc1 | u | x | 40µM* | 40µM* | 10µM* | u
